# Laboratory results reported in PubChem BioAssay AID430 (Sanford-Burnham Center for Chemical Genomics, 2006).
# Among all 63,000 compounds or so, about 1,100 (1.7%) were called active. Rule as the data show it: active = cytotoxicity above about 50%; inactive = the rest. Shown is part of a subset that was picked to be rich in actives. Potency and affinity values are given separately.
# Assay: cytotoxicity in HPDE-C7 cells, cell-based, fluorescence, HTS (AID 430);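 also: cells exposed to compound for 48 hours before viability readout; 0% = vehicle and 100% = reference cytotoxic drug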
# Conditions: HPDE-C7 pancreatic duct cells viability, at 10 µM, hits give high values
row,SMILES,cytotoxicity
1,COc1cccc(C(=O)Nc2ccc(C)cc2)c1,-1.9% (inactive)
2,CC(C)(C)c1ccc(-c2nc(C#N)c(NCc3ccncc3)o2)cc1,54.6% (active)
3,c1ccc2c(c1)CCN(c1ncnc3nc[nH]c13)C2,-4.2% (inactive)
4,CCOC(=O)c1ccc(NC(=O)CSc2nc3c(c(=O)n2CC)SC(C)C3)cc1 (configuration not stated),55.3% (active)
5,COc1ccc(CCNC(=O)c2cc3ccccn3n2)c(OC)c1OC,-7% (inactive)
6,CCN(CC)C(=O)C1CCCN(C/C(C)=C/c2ccccc2)C1 (configuration not stated),-8.8% (inactive)
7,COc1ccc(-c2nnc3n2N=C(c2ccccc2)CS3)cc1OC,-2.9% (inactive)
8,NC(=O)CSc1nnc(Cn2c(=O)sc3ccccc32)n1-c1ccccc1,3.5% (inactive)
9,O=C1CC(N2CCN(C3CC(=O)N(CCc4ccccc4)C3=O)CC2)C(=O)N1CCc1ccccc1 (configuration not stated),-9.9% (inactive)
10,Cc1cc(C)nc(SCc2nnc(SCc3ccccc3Cl)o2)n1,-4.7% (inactive)
11,Cc1cc(C)nc(N2CCC(C(=O)N3CCN(c4cc(Cl)ccc4C)CC3)CC2)n1,59.5% (active)
12,O=c1c2ccccc2nc(SCc2ccccc2)n1Cc1ccco1,8.4% (inactive)
13,COc1ccc(C2=NOC(C(=O)NCc3ccc(F)cc3)C2)cc1OC (configuration not stated),55.2% (active)
14,Cc1cc(Cl)ccc1N=Cc1c(O)n(C)c(=O)n(C)c1=O,-4.4% (inactive)
15,Cc1noc(C)c1C(=O)OCC(=O)c1c[nH]c2ccccc12,4.1% (inactive)
16,COc1ccc(CN(C(=O)c2ccccc2OC)C2CCS(=O)(=O)C2)cc1 (configuration not stated),-0.4% (inactive)
17,O=C(CSc1nnc(-c2c[nH]c3ccccc23)o1)N(Cc1ccccc1)c1ccc(F)cc1,53.6% (active)
18,Cc1ccccc1Cn1cc(NC(=O)c2noc3c2CC(C(C)(C)C)CC3)cn1 (configuration not stated),25.7% (inactive)
19,COc1ccccc1-c1nnc(NC(=O)c2ccccc2F)o1,4.8% (inactive)
20,COc1ccc(OC)c(C2NC(=O)NC(C)=C2C(=O)Nc2ccc(C)cc2C)c1 (configuration not stated),-13.3% (inactive)
21,O=C(CCNC(=O)Cn1ccc2ccccc2c1=O)NCCCN1CCN(c2ccccc2F)CC1,-10.7% (inactive)
22,CN(c1ccccc1)S(=O)(=O)c1ccc(C(=O)Nc2nnc(-c3ccc(F)cc3)o2)cc1,58.9% (active)
23,c1ccc2c(c1)oc1c(N3CCN(Cc4ccc5c(c4)OCO5)CC3)ncnc12,8.4% (inactive)
24,CC(C)OC(=O)CSc1nnc(-c2cnccn2)n1-c1ccc(Cl)cc1,9.2% (inactive)
25,C=C(C)COc1ccc(-c2nc(N)ncc2Oc2ccccc2OCC)c(O)c1,7.3% (inactive)

row,SMILES,cytotoxicity
1,Cc1nnc2sc(-c3cc4ccccc4o3)nn12,5.6% (inactive)
2,COc1ccc(-c2cn3cccnc3n2)cc1NC(=O)C1CCCC1,-13.7% (inactive)
3,NC(=O)C(F)(F)C12OC3C4C5CC(C6C5C3C61)C42 (configuration not stated),-3.7% (inactive)
4,OCCN1CCN(c2nc(-c3ccccc3)c3cc(Cl)ccc3n2)CC1,67.2% (active)
5,CCOc1ccc(C2N(c3ccc(OC)cc3)C(=O)C3CCCN32)cc1OC (configuration not stated),2.1% (inactive)
6,N#C/C(=C\c1ccco1)Sc1nc2ccccc2s1,54.9% (active)
7,CCC(=O)Nc1cc(NC(=O)CSc2ncc(-c3ccc(F)cc3)n2Cc2ccco2)ccc1C,3.8% (inactive)
8,CCCCN(C)CCCNC(=O)c1ccc2c(c1)NC(=O)C(N1CCOCC1)S2 (configuration not stated),2.3% (inactive)
9,CNC(=O)NC(=O)CSc1cccc(C(F)(F)F)c1,-6.3% (inactive)
10,N#CCCS(=O)(=O)c1nnnn1-c1ccccc1,64.6% (active)
11,Nc1c(C(=O)NCC2CCCO2)c2nc3ccccc3nc2n1-c1ccccc1 (configuration not stated),11.1% (inactive)
12,Cc1ccc(Nc2nc(C)c(CCC(C)C)c(=O)[nH]2)cc1,7.1% (inactive)
13,Cc1[nH]nc2c1C(C1CC=CCC1)C(C#N)=C(N)O2 (configuration not stated),0.7% (inactive)
14,CCN(Cc1ccccc1)Cc1cc(OC)cc(OC)c1,8% (inactive)
15,O=c1c2ccccc2nc(-c2ccccc2)n1CCCn1ccnc1,-10.6% (inactive)
16,CC(C)CCn1nnnc1C(c1ccccc1F)N1CCC(C(N)=O)CC1 (configuration not stated),-13.3% (inactive)
17,O=S(=O)(NCCc1ccccn1)c1cccs1,-28.8% (inactive)
18,O=C(c1cc2sccc2n1Cc1ccccc1)N1CCc2ccccc21,9.3% (inactive)
19,Cc1ccc(NCc2nnc(SCC(=O)Nc3cccc(O)c3)n2CC2CCCO2)c(C)c1 (configuration not stated),8.8% (inactive)
20,Cn1c(=O)c2c(ncn2CC(=O)N2CCN(c3ccc(F)cc3)CC2)n(C)c1=O,4.3% (inactive)
21,Cc1c(C(=O)NCc2cccnc2)oc2ccc(S(=O)(=O)N3CC(C)CC(C)C3)cc12 (configuration not stated),43% (inactive)
22,CCOc1cc(C#N)c(NC(=O)c2ccco2)cc1OCC,12.6% (inactive)
23,Cc1nc(SCc2cccc(F)c2)[nH]c(=O)c1C#N,-9.7% (inactive)
24,CCCCNC(=O)c1sc(=S)n2c1[nH]c(=O)c1ccccc12,70.3% (active)
25,COc1cc(C(=O)NCc2nnc(SCC(=O)N3CCC(C)CC3)o2)cc(OC)c1OC,-2.5% (inactive)

row,SMILES,cytotoxicity
1,CCN(CCNC(=O)C1CCCN(Cc2nc(-c3ccc(OC)cc3)oc2C)C1)c1ccccc1 (configuration not stated),67.8% (active)
2,CCCOC(=O)Nc1nc2ccccc2o1,-8.2% (inactive)
3,Cc1c(C(=O)OCC2CCCO2)[nH]c2c1C(=O)CC(c1ccco1)C2 (configuration not stated),62.4% (active)
4,COc1ccc(N2CCN(c3oc(COc4ccccc4)nc3C#N)CC2)cc1,-8.8% (inactive)
5,CCN(C(=O)CSc1nc2nc(C)cc(C)n2n1)c1ccccc1,-4% (inactive)
6,O=C(c1cc(-c2ccncc2)nc2ccccc12)N1CCN(c2ccccn2)CC1,56.1% (active)
7,CC(C)CCNc1ncnc2c1nnn2Cc1ccccc1Cl,-10.8% (inactive)
8,CC(=O)N1CC=C2C(C#N)=C(N)C(C#N)(C#N)[C@H](c3ccoc3)[C@H]2C1,9.7% (inactive)
9,O=C(Nc1nc(-c2cccs2)c(-c2ccccc2)s1)c1ccco1,53.7% (active)
10,O=C(Cc1ccccc1)N1CCCC1c1ccccc1 (configuration not stated),-22.3% (inactive)
11,OCc1ccnc2c(O)cccc12,-13.3% (inactive)
12,O=C(Oc1ccc2ccccc2c1)c1ccco1,5% (inactive)
13,CCOC(=O)c1c(N)sn(-c2ccccc2)c1=S,-2% (inactive)
14,CCOC(=O)c1ccc(Oc2nc(SC)nc(N(C)C)n2)cc1,-23.6% (inactive)
15,COc1ccc(-c2nc(SCC(=O)NCc3ccco3)c(-c3ccccc3)[nH]2)cc1OC,-5.2% (inactive)
16,O=C(OC1CCCCC1)c1ccc(NC(=O)c2ccco2)cc1,58.1% (active)
17,CC(C)(C)c1ccc(C(=O)CCCSC2=C(C#N)C(c3ccco3)C3=C(CCCC3=O)N2)cc1 (configuration not stated),38.2% (inactive)
18,Cc1cc(NCCN2CCOCC2)n2ncc(-c3ccc(Cl)cc3)c2n1,9.8% (inactive)
19,Cc1cc(C)c2c(c1)cc(C)c1nnc(SCC(=O)Nc3cc(C)on3)n12,20.4% (inactive)
20,O=C(O)C1C2CCC(C2)C1C(=O)Nc1nc2ccccc2s1 (configuration not stated),-5.1% (inactive)
21,COc1ccc(-c2oc3ncnc(NCCN4CCOCC4)c3c2-c2ccc(OC)cc2)cc1,3.3% (inactive)
22,O=S(=O)(c1ccc(Br)s1)N1CCN(c2ccccc2)CC1,-10.8% (inactive)
23,COc1cccc2sc(N(C)c3ccccc3)nc12,-14% (inactive)
24,CCOc1ccc(Nc2cc(C)nc(-n3nc(C)cc3C)n2)cc1,49.1% (inactive)
25,COc1cc(OC)cc(-c2nnc(SCC(=O)N3c4ccccc4Sc4ccccc43)o2)c1,-10.6% (inactive)

row,SMILES,cytotoxicity
1,CC(C)CCn1c(SCC(=O)OCn2nnc3ccccc3c2=O)nc2ccccc2c1=O,-1.3% (inactive)
2,CCOC(=O)c1sc(NC(=O)c2ccco2)nc1-c1ccccc1,-8.2% (inactive)
3,CCOC(=O)c1ccc(OCC(=O)c2ccc(O)cc2O)cc1,-2.2% (inactive)
4,COC(=O)c1ccc(-c2ccco2)n1Cc1nc(-c2ccc(OC)c(OC)c2)oc1C,71.6% (active)
5,O=C(CCCOc1ccc(Cl)cc1Cl)N1CCN(c2ccccn2)CC1,3.1% (inactive)
6,c1ccc(-c2nnc3sc(-c4csc5c4CCCC5)nn23)cc1,75% (active)
7,CCNC(=O)C1CC(=O)N(Cc2ccc3c(c2)OCO3)C(=Nc2ccc(OCC)cc2)S1 (configuration not stated),-4.1% (inactive)
8,c1ccc(Nc2c3c(nc4ncnn24)CCC3)cc1,-24.1% (inactive)
9,C=CCNc1nc(-c2cccc(OC)c2O)nc2ccccc12,-3% (inactive)
10,Cc1ccc(-c2nnc3n2N=C(c2ccccc2)CS3)cc1,-4.2% (inactive)
11,CCOC(=O)n1ccc(C(=O)Nc2ccccc2F)n1,-0.9% (inactive)
12,O=c1cc(CN2CCN(c3ccc(F)cc3)CC2)nc2sccn12,-3.4% (inactive)
13,CC1(C)Cc2nc3oc4c(=S)nc[nH]c4c3cc2CO1,-4.7% (inactive)
14,O=C(Nc1cccc(Cl)c1N1CCCC1)c1ccc(Br)o1,75% (active)
15,Cc1ccc(S(=O)(=O)Cc2ccc(C(=O)N3CCN(c4cc(C)ccc4C)CC3)o2)cc1,17.5% (inactive)
16,COc1ccc(Cl)cc1S(=O)(=O)n1nnc2ccccc21,3.1% (inactive)
17,Cc1ccc(C)c(Cn2c(=O)n(CCCC(=O)NCc3ccco3)c(=O)c3ccccc32)c1,60.2% (active)
18,O=C(c1ccco1)N1CCN(c2ncnc3c2cnn3-c2ccccc2)CC1,-6.3% (inactive)
19,CC(C)C(=O)NC(c1ccco1)c1ccc2cccnc2c1O (configuration not stated),-17.7% (inactive)
20,O=C(NCC1CCCO1)C1CCCN(S(=O)(=O)c2cccc3nsnc23)C1 (configuration not stated),-15% (inactive)
21,O=C1c2ccccc2CCC1C(O)c1ccccn1 (configuration not stated),-15% (inactive)
22,CC(=O)c1sc(NC(=O)C=C(C)C)nc1C,1.3% (inactive)
